Sampled rows, rich in hits. Any-hit rate of the full collection: about 3.1%.
KLK7 zymogen act = activates the human kallikrein-7 zymogen. 370,000 tested, 0.9% active. AID 652039. P49862. activation, % at 7 µM. purified proKLK7, EDANS-DABCYL substrate fluorescence; 100% is mature enzyme control, 0% vehicle;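 active = activation above the mean of all tested compounds plus 3 SD, computed per campaign excluding outliers beyond control limits, cut at about 13% in these data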
Target sequence (P49862 whole entry, looked up): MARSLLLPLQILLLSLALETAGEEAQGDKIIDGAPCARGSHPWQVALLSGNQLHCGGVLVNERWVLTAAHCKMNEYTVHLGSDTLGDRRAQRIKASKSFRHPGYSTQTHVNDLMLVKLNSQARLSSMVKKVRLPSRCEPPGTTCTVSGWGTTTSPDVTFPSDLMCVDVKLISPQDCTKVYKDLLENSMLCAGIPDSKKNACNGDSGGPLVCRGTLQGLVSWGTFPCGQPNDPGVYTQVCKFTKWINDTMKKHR
Neddylation inh = inhibitors of human cullin neddylation. P61081+Q13564. TR-FRET cullin neddylation, biochemical. calls only at 25 µM. 360,000 tested, 0.58% active; in the data active = inhibition above about 36%
MBD2 DNA inh = MBD2-methylated oligo binding inhibition | Q9UBB5 | TR-FRET, MBD2 binding to methylated oligonucleotide | inhibition, % at 4.4 µM | 370,000 tested, 0.31% active | AID 686964; in the data active = inhibition above about 13%
Target sequence (Q9UBB5 whole entry, looked up): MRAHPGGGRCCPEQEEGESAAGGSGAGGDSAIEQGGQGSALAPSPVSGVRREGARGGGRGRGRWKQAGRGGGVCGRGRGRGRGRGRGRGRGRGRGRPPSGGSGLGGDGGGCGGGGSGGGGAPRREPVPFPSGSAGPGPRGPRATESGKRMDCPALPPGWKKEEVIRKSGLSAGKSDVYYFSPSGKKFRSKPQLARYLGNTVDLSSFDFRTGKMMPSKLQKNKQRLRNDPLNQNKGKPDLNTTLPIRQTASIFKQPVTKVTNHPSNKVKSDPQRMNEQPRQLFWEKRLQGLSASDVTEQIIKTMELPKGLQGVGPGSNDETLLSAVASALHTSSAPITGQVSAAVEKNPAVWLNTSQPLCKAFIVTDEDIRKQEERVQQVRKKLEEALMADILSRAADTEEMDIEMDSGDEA
LEDGF integ inh = blocks HIV-1 LEDGF/p75-dependent DNA integration | inhibition, % at 3.7 µM | AID 743269 | 370,000 tested, 0.64% active | TR-FRET IN-LEDGF/p75 DNA integration, Eu/Cy5;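 active = inhibition above the screen-wide mean plus 3 SD, cut at about 13% in these data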;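 note: signal is the Cy5 over europium emission ratio at 671 and 618 nm; 0% = plate median of compound wells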
UHRF1 binding = UHRF1 methyl-DNA binding inhibition. 370,000 tested, 0.75% active. UHRF1 binding to methylated oligo, TR-FRET. Q96T88. inhibition, % at 4.4 µM; in the data active = inhibition above about 21%;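 note: UHRF1 SRA domain binding a hemimethylated CpG hairpin DNA probe; 0% = median of test compound wells and 100% = reference inhibitor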
Rin1-Abl PPI inh = human Rin1-Abl interaction inhibition | TR-FRET Rin1/Abl binding, biochemical | 360,000 tested, 0.4% active | inhibition, % at 7.35 µM; in the data active = inhibition above about 5%, passing the limit was not always enough
proKLK7 act conf = proKLK7 activation, confirmation. activation, % at 7 µM. AID 686949. shares compounds with KLK7 zymogen act. 3,200 tested, 68% active. purified proKLK7, EDANS-DABCYL substrate fluorescence; scaled: vehicle 0, mature enzyme 100;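 active = activation, as change over the incubation, above the mean of all tested compounds plus 3 SD, cut at about 13% in these data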
EDANS-DABCYL int = counter-screen for kallikrein-7 activators: EDANS-DABCYL optical interference; activation, % at 7 µM; 3,200 tested, 80% active; EDANS-DABCYL substrate fluorescence interference, no enzyme, 4 h; solvent 0%, active enzyme control 100%; shares compounds with KLK7 zymogen act;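 active = activation above the all-compound mean plus 3 SD, ignoring values outside control-based bounds, cut at about 4.8% in these data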;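 note: value is the 4 h activation minus the activation read at time zero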
Starred values were filed as active, the others as inactive; i = inactive; . = no result given.

SMILES	KLK7 zymogen act	Neddylation inh	MBD2 DNA inh	LEDGF integ inh	UHRF1 binding	Rin1-Abl PPI inh	proKLK7 act conf	EDANS-DABCYL int
O=C(Cc1cccs1)N/N=C/C=C\c1ccco1	-0.1	i	10.4	7.4	0.1	3.0	.	.
CCOCCC(=O)Nc1ccc2c(c1)c(=O)n(C)n2Cc1cccc(C(F)(F)F)c1	15.7*	.	-2.3	-1.8	0.8	0.4	6.0	9.7*
Cc1cnc2ccc(F)cc2c1	0.8	i	4.1	5.7	0.5	0.8	.	.
COC(=O)Cn1c2ccccc2c(=O)n1C(C)CBr (configuration not stated)	66.7*	.	0.7	-4.3	-0.6	.	62.2*	55.1*
COc1ccc(-c2cc(C(=O)N3CCCC3)c3ccccc3n2)cc1	21.8*	.	-1.4	-0.4	-0.3	1.2	-18.6	1.6
CC(=O)Oc1ccc2ccc(=O)oc2c1	357.0*	.	-8.9	1.1	0.8	-1.1	602.4*	608.8*
O=C(O)C1OC1(c1ccccc1Cl)c1ccccc1Cl (configuration not stated)	0.1	i	2.0	2.1	0.2	0.6	.	.
COc1ccc(NC(=O)c2cc(-c3ccco3)nc3ccccc23)cc1	14.6*	i	-3.0	2.2	-0.4	-2.4	14.0*	20.5*
CCCOC(=O)c1c(N)sc2c1CCC2	3.5	i	-4.6	2.5	-0.2	-3.5	.	.
CCc1cc(=O)oc2cc(C)cc(OCC(=O)N3CCC(C(=O)O)CC3)c12	15.6*	.	-1.3	-1.0	-2.9	-3.3	19.1*	19.5*
CN1CCN(CCCNC(=O)c2ccc3c(c2)N(Cc2ccc(F)cc2)CCS3)CC1	76.2*	i	-1.1	2.0	2.2	-5.8	-8.3	-15.2
COC(=O)c1sccc1NC(=O)COc1ccc(F)cc1Cl	11.8	i	-4.2	-2.1	-0.8	0.9	.	.
COc1ccc(/C=C/C(=O)c2ccc(O)cc2)cc1	12.7*	i	2.3	-4.3	-0.6	2.9	4.3	2.1
CCCc1cc(NCc2ccccn2)n2c(nc3ccccc32)c1C#N	-6.5	.	-2.9	-6.5	-1.4	-3.8	.	.
CN(CC(=O)NCc1ccc(F)cc1)S(=O)(=O)c1ccc(Br)s1	0.1	i	-1.6	1.2	-0.5	-3.0	.	.
CCN1C(=O)c2cccc3c(S(=O)(=O)NC(Cc4ccccc4)C(=O)O)ccc1c23 (configuration not stated)	51.3*	.	-7.5	2.0	-2.7	-1.1	65.5*	67.2*
COCCNC(=O)Cc1c(C)c2c(cc(C)c3c(C)coc32)oc1=O	15.5*	.	5.9	5.0	2.1	3.1	-14.9	-58.2
Nc1ccc2nn(-c3ccccc3)nc2c1	29.9*	.	3.2	9.7	-1.4	-2.1	66.4*	67.6*
COCCN(C(=O)C(C)C)c1nnc(-c2ccc(C)cc2)s1	-0.7	i	-2.5	0.6	-1.9	-2.3	.	.
O=C(NCCc1ccc(F)cc1)c1coc(=O)c(Br)c1	12.7*	i	1.9	0.2	2.4	-1.4	30.2*	29.4*
CCCCC1OC(CCc2ccccc2)CC2=C1C(=O)OC(C)(C)O2 (configuration not stated)	0.4	.	-1.7	-0.6	-1.9	.	.	.
COc1cc2c(cc1OC)C(c1ccccc1)N(C(=O)CCl)CC2 (configuration not stated)	0.4	i	4.1	3.4	-2.2	0.8	.	.
O=C(O)c1ccc(N=c2oc3cc(O)ccc3cc2C(=O)NCc2ccccc2)cc1	5.1	i	-2.4	-0.7	0.4	1.4	.	.
CCNc1nc(NCC)nc(Oc2ccc(C(=O)OC)cc2)n1	-0.2	i	-6.4	1.0	-1.3	-5.8	.	.
COc1ccc(-c2cc(C(=O)NCCCN3CCCC3=O)c3ccccc3n2)cc1	34.6*	.	-4.3	0.1	-0.5	-3.7	29.1*	31.3*
SMILES	KLK7 zymogen act	Neddylation inh	MBD2 DNA inh	LEDGF integ inh	UHRF1 binding	Rin1-Abl PPI inh	proKLK7 act conf	EDANS-DABCYL int
NC(=O)COC(=O)c1cc(-c2ccco2)nc2ccccc12	161.2*	i	0.7	0.3	-7.2	-2.6	63.1*	72.2*
CCc1cc(=O)oc2c(CN3CCN(C)CC3)c(O)ccc12	37.6*	.	-1.1	3.5	-1.9	0.2	72.0*	70.5*
COC1=C[C@H](C(=O)NCc2ccc(Cl)cc2)C(C)C(c2ccccc2)CC1=O (some centres not stated)	0.7	.	-4.5	-2.4	0.1	.	.	.
COc1ccc(NC(=O)CN2C(=O)c3cccc4cccc2c34)c(OC)c1	304.2*	i	-1.2	-0.9	0.3	-2.4	59.1*	67.1*
O=C(NCCc1ccccc1C(F)(F)F)c1cc(COc2ccccc2)on1	0.4	i	5.4	1.1	-2.3	-0.1	.	.
CC1(C)CC(=O)C2=C(C1)N(CCN1CCOCC1)C1=C(C(=O)CC(C)(C)C1)C2c1cccc(F)c1	33.9*	.	1.3	1.8	2.0	0.1	23.2*	20.1*
O=C1Nc2ccc(S(=O)(=O)NCCC3=CCCCC3)c3cccc1c23	18.0*	.	-0.7	0.2	-3.4	2.4	11.6	19.1*
Cc1cccc(-c2cnc3cccnn23)c1	34.4*	.	-5.3	1.7	0.2	2.2	26.5*	34.5*
O=C(Nc1ncc2c(n1)-c1ccccc1CC2)C1CC1	0.2	i	2.5	1.0	-2.3	6.3	.	.
Cc1onc(-c2ccccc2Cl)c1C(=O)N1CCN(c2ccc(F)cc2)CC1	0.1	i	-0.8	-9.4	4.5	1.9	.	.
Cc1ccc(NC(=O)CCc2nc3ccccc3c(=O)[nH]2)cc1S(=O)(=O)N1CCOCC1	-0.5	i	-2.1	-0.5	-3.4	6.5	.	.
CCc1c(C)c2cc(Cl)c(O)c(CN(CC)CC)c2oc1=O	53.0*	.	-0.4	5.7	-2.4	-2.9	73.3*	83.2*
COc1ccc(OC)c(NC(=O)c2cc(S(=O)(=O)NCc3ccco3)ccc2F)c1	13.4*	i	5.2	-0.1	1.3	0.2	-0.6	0.8
COC(CNC(=O)c1ccc2nc3ccccc3c(=O)n2c1)OC	27.9*	.	-2.0	-3.1	-4.8	-3.6	61.6*	68.4*
CCN(CC)CCN1C(=O)c2ccccc2NC1c1ccccc1F (configuration not stated)	73.6*	.	-3.0	1.0	1.2	0.1	26.1*	37.6*
COc1ccc2cc3cc(C(=O)NCC4CCCO4)oc3nc2c1 (configuration not stated)	48.0*	.	-11.5	1.3	-17.6	-7.7	65.8*	70.9*
COC(=O)[C@@H](NC(=O)NC1CCCc2ccccc21)C(C)C (some centres not stated)	-0.3	i	-1.7	-0.7	2.4	-4.9	.	.
COc1ccc(OC)c(NS(=O)(=O)c2c(C(=O)N3CCCCCC3)c(C)n(C)c2C)c1	0.5	i	-4.5	-2.6	0.3	-1.5	.	.
Cc1ccc2ncccc2c1[N+](=O)[O-]	-1.4	i	-2.9	2.7	-4.7	-1.9	.	.
COc1cc(/C=N/N=C2/C(=O)Nc3ccccc32)ccc1O	-0.9	i	-2.7	-5.8	-13.3	-3.4	.	.

Compound activity: PubChem BioAssay, several laboratories
